The results in this text go back to the supplement of paper PMC4894684.

Molecules are shown by their SMILES. Where a name gives a salt, the structure may show the parent alone. ± gives the standard deviation of the averaged measurements.

This experiment deals with Toxoplasma gondii RH (in HFF). The experiment can be described thus: parasite growth relative to the screen mean (all compounds = 100%); higher = less inhibition of parasite growth. The following applies: 5 µM; 72 h; oxygen 21 %. The procedure, abridged:
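Confluent human foreskin fibroblasts in 96-well plates received library compounds by pin transfer at 5 µM final, taken from 10 mM DMSO stocks. Within 2 h the cells were infected with RH β-Gal–GFP Toxoplasma at MOI 1:5 and cultured 72 h at 21% O2. A CPRG β-Gal assay read against in-plate standard curves gave parasite number, and growth is stated relative to the screen mean, where all compounds = 100%, averaged across two screens.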
Consider `CCO/C(O)=C1\C(C)=NC(c2ccccc2)=C(C(=O)OCc2ccc([N+](=O)[O-])cc2)C1C#Cc1ccccc1` (centres undefined), for which the parasite growth amounted to 67.4 ± 16%.

In turn, `CC1(C)O[C@@H]2[C@@H](CO[C@@]3(COS(N)(=O)=O)OC(C)(C)O[C@@H]23)O1` [Topiramate] returned a parasite growth of 112 ± 8.3%.

As to `Cc1noc(NS(=O)(=O)c2ccc(N)cc2)c1C` [Sulfisoxazole], the parasite growth turned out to be 108 ± 1.1%.

`C[N+]1(C)CCC(OC(=O)C(c2ccccc2)c2ccccc2)CC1` displayed a parasite growth of 86.5 ± 39%.

As to `CN1CCN(CCc2ccc(Cl)c(Cl)c2)CC1` [BD 1063 dihydrochloride], the parasite growth turned out to be 50.9 ± 5.6%.

`COc1cc(/C=C(\C#N)C(N)=O)cc(CSc2nc3ccccc3s2)c1O` yielded a parasite growth of 128 ± 3.3%.

`O=C(NCC1CCCCN1)c1cc(OCC(F)(F)F)ccc1OCC(F)(F)F` (centres undefined) [Flecainide acetate] displayed a parasite growth of 130 ± 7.9%.

`NC(N)=Nc1ccc(Cl)cc1` [4-Chlorophenylguanidine hydrochloride] displayed a parasite growth of 125 ± 3.5%.

The compound `COc1cc(SC)ccc1C(=O)N1CCC(Cc2ccccc2)CC1` had a parasite growth of 112 ± 5.8%.

The compound `COc1ccc(-c2ccc(=N)n(CCCC(=O)O)n2)cc1` yielded a parasite growth of 133 ± 26%.

`CC(C)N1Cc2cc(S(C)(=O)=O)ccc2N(CCN2CC=C(c3c[nH]c4cc(F)ccc34)CC2)S1(=O)=O` returned a parasite growth of 181 ± 36%.

In the case of `CC(Cc1ccccc1)(NC(=O)CN)c1ccccc1` (centres undefined) [Remacemide hydrochloride], the parasite growth turned out to be 129 ± 5.9%.

For `CC(C)(C)c1ccc(/C=C/C(=O)Nc2ccc3c(c2)OCCO3)cc1`, the parasite growth turned out to be 133.4 ± 1%.

In turn, `O=C1C(SCCO)=C(SCCO)C(=O)c2ccccc21` showed a parasite growth of 180 ± 14%.

`CN(C)CCCn1cc(C2=C(c3c[nH]c4ccccc34)C(=O)NC2=O)c2ccccc21` showed a parasite growth of less than 0%.

`CCCCc1nc2ccn(Cc3cccs3)c(=O)c2n1Cc1ccc(-c2ccccc2-c2nn[nH]n2)cc1` came in with a parasite growth of 104 ± 12%.

With `O=C(O)c1c(Sc2ccccc2)c2cc(Cl)ccc2n1Cc1ccc(Cl)cc1`, the parasite growth is 88.5 ± 6.7%.

`O=C(NCCCN1CCCCCC1)C(c1ccccc1)C1CCCCC1` (centres undefined) had a parasite growth of 83 ± 2.4%.

In the case of `COc1ccc(S(=O)(=O)N2c3ccc(Cl)cc3[C@](O)(c3ccccc3Cl)[C@@H]2C(=O)N2CCC[C@H]2C(N)=O)cc1OC`, the parasite growth worked out at 144 ± 26%.

Turning to `Oc1cc2c(cc1O)C(c1ccccc1)CNCC2` (centres undefined), the parasite growth was found to be 162 ± 47%.

`CC(C)c1onc(-c2c(Cl)cccc2Cl)c1COc1ccc(/C=C/c2cccc(C(=O)O)c2)c(Cl)c1` had a parasite growth of 95.6 ± 18%.

Consider `CN(C)CCCCSC(=N)N`, for which the parasite growth amounted to 93.3 ± 15%.

On to `Cc1ccc(C(=O)Cn2c3c(sc2=N)CCCC3)cc1` [Pifithrin- α hydrobromide], for which the parasite growth came out at 130 ± 1.9%.

For `Cc1cc(/C(=C/Nc2ccc(Cl)cc2)C(=O)Nc2ccc(Cl)cc2)on1`, the parasite growth was 139 ± 40%.

Compound `C[C@H](NC[C@H](O)CP(=O)(O)Cc1ccccc1)c1ccc(Cl)c(Cl)c1` showed a parasite growth of 108.5 ± 0.57%.

Turning to `CC1(C)NC(=O)N(c2ccc([N+](=O)[O-])c(C(F)(F)F)c2)C1=O` [Nilutamide], the parasite growth worked out at 150 ± 36%.

`COC(=O)c1c(-c2cc(OC)c(OC)c(OC)c2)c2ccnc(OCc3ncccn3)c2c(=O)n1Cc1ccnc(C)c1` [T 0156 hydrochloride] registered a parasite growth of 89.9 ± 14%.

As to `C/C(=N\NC(=O)C1C(=O)NCC1c1ccccc1)c1cccc(Br)c1` (centres undefined), the parasite growth came to 147 ± 29%.

Compound `N[C@@H](Cc1cc(CP(=O)(O)O)cc(-c2ccccc2Cl)c1)C(=O)O` showed a parasite growth of 122 ± 6.2%.

`COc1[nH]c2ccc(F)cc2c1C(=O)OCC1CCN(CCNS(C)(=O)=O)CC1.NS(=O)(=O)O` had a parasite growth of 80.2 ± 32%.

The compound `COc1ccc2c(c1)c(CC(=O)O)c(C)n2C(=O)c1ccc(Cl)cc1` [Indomethacin] yielded a parasite growth of 150 ± 30%.

In the case of `CNCCC(Oc1ccccc1OC)c1ccccc1` (centres undefined) [Nisoxetine hydrochloride], the parasite growth amounted to 67 ± 20%.

`OC(CN1CCC(Cc2ccc(F)cc2)CC1)c1ccc(Cl)cc1` (centres undefined) [Eliprodil] registered a parasite growth of 93.6 ± 21%.

`O=S(=O)(c1ccccc1)N(CC(F)(F)F)c1ccc(C(O)(C(F)(F)F)C(F)(F)F)cc1`: the parasite growth came to 132 ± 5.8%.

In the case of `Cc1ccc(O)c(N=Nc2ccccc2)n1`, the parasite growth was 92.5 ± 68%.

Compound `O=C(c1ccc(F)cc1)C1CCN(CCn2c(=O)[nH]c3ccccc3c2=O)CC1` [Ketanserin tartrate] displayed a parasite growth of 183 ± 33%.

`CC(C)C1C2CCC(C2)C1N` (centres undefined) gave a parasite growth of 118 ± 6.6%.

The compound `Cc1[nH]c(/C=C2\C(=O)Nc3ccccc32)c(C)c1CCC(=O)O` yielded a parasite growth of 102 ± 8.8%.

Consider `COP(=O)(OC)OC(c1ccc(Cl)cc1)P(=O)(OC)OC` (centres undefined), for which the parasite growth is 79.4 ± 28%.
